Laboratory results taken from PubChem BioAssay (Tox21).
Results filed as inconclusive are left out. Calls of active or inactive are those of the source. Unless noted, the call rests on the fitted dose curve.

Assays:
[1] = Nuclear factor erythroid 2-related factor 2/antioxidant responsive element (Nrf2/ARE) small molecule agonists: qHTS cell viability counter screen in human keratinocytes (AID 1919968; active means well fitted curve in the direction sought with a large enough effect in the repeat runs; an effect the other way counts as inactive or inconclusive; further: nearly all actives have a fitted effect of over 55% in size; further: potency means the concentration at half of the fitted maximal effect)
Summary of the method: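 Cells of the KeratinoSens line were plated at 1,500 per well and left for 5 h before compound transfer from DMSO stocks. After a 23 h incubation (37 C, 5% CO2), CellTiter-Fluor was added. Signal was taken as fluorescence intensity 1 h later.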

[2] = target: Gonadotropin-releasing hormone receptor (Homo sapiens) (UniProt P30968); assay: Human gonadotropin-releasing hormone receptor (GnRHR) small molecule agonists, calcium flux assay in GnRHR-HEK293 cells (AID 1920063); further: nearly all actives have a fitted effect of over 35% in size; further: potency means the concentration at half of the fitted maximal effect
Summary of the method: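 Compounds dissolved in DMSO are pin-transferred onto dye-loaded GnRHR-HEK293 cells, which were seeded 18 h before at 37 C/5% CO2. Calcium signal is read as fluorescence intensity at 1 s intervals for 3 min.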

[3] = target: KiSS-1 receptor (Homo sapiens) (UniProt Q969F8); assay: Human kisspeptin (KISS1R) small molecule agonists, calcium flux assay in KISS1R-HEK293 cells (AID 1920064; active means well fitted curve in the direction sought with a large enough effect in the repeat runs; an effect the other way counts as inactive or inconclusive; further: potency means the concentration at half of the fitted maximal effect)
Summary of the method: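 Cell line: HEK293, stable human KISS1R. Dye loading 1 h at 37 C after 18 h culture. Read: kinetic fluorescence, 480/540 nm, 3 min at 1 s intervals.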

[4] = G protein-coupled receptor (GPCR) small molecule agonists, calcium flux assay: HEK293 wild type cell line counter screen (AID 1920065); further: potency means the concentration at half of the fitted maximal effect
Summary of the method: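 Tox21 10K compounds, 15 concentrations each in triplicate, pin-transferred in DMSO onto dye-loaded cells; kinetic read at 480/540 nm for 3 min, 1 s intervals.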

[5] = p53 small molecule agonists, cell-based qHTS assay with human liver microsomes (AID 1963577);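 further: p53 response element beta-lactamase reporter cells with liver microsomes plus NADPH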
Summary of the method: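 16 h, 37 C exposure of p53RE-bla cells to compounds with human liver microsomes and NADPH (0.5 mg/mL final each); detection via LiveBLAzer mixture, 2 h dark at room temperature.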

[6] = p53 small molecule agonists, cell-based qHTS assay with rat liver microsomes (AID 1963578)
Summary of the method: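 With rat liver microsomes and NADPH present (0.5 mg/mL final each), p53RE-bla cells are treated with compound for 16 h at 37 C. LiveBLAzer detection mixture is then applied for 2 h at room temperature in the dark.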

[7] = p53 small molecule agonists, cell-based qHTS assay with rat liver microsomes: qHTS cell viability counter screen (AID 1963580); further: nearly all actives have a fitted effect of over 45% in size
Summary of the method: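 Cytotoxicity counter screen: intracellular ATP read by CellTiter-Glo luminescence in the p53 reporter wells. HCT-116 p53RE-bla cells were treated for 16 h at 37 C alongside rat liver microsomes and NADPH, each 0.5 mg/mL final.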

[8] = p53 small molecule agonists, cell-based qHTS assay: qHTS cell viability counter screen (AID 1963581); further: nearly all actives have a fitted effect of over 45% in size
Summary of the method: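 ATP content measured by luminescence in HCT-116 p53RE-bla cells treated 16 h at 37 C, same wells as the reporter screen.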

[9] = p53 small molecule agonists, cell-based qHTS assay (AID 1963582; active means well fitted activation curve with a large enough effect in the signal ratio in the repeat runs, not every such curve was filed as active; the % refers to the signal ratio)
Summary of the method: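 16 h compound exposure (37 C) of p53 response element–bla cells, preceded by 5 h recovery at 37 C/5% CO2; read-out via LiveBLAzer B/G FRET substrate, 2 h RT, fluorescence intensity.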

[10] = target: 5-hydroxytryptamine receptor 2A (Homo sapiens) (UniProt P28223); assay: 5-hydroxytryptamine receptor 2A (HTR2A) small molecule antagonists, cell-based qHTS assay (AID 1963586); further: nearly all actives have a fitted effect of over 45% in size
Summary of the method: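 CHO cells stably expressing human HTR2A were plated for 18 h at 37 C, then loaded with calcium dye for 1 h. Compounds were preincubated 5 min at room temperature before DOI (4 nM solution) was added. Kinetic fluorescence was read for 3 min.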

[11] = target: 5-hydroxytryptamine receptor 2A (Homo sapiens) (UniProt P28223); assay: 5-hydroxytryptamine receptor 2A (HTR2A) small molecule agonists, cell-based qHTS assay (AID 1963587); further: nearly all actives have a fitted effect of over 30% in size; further: potency means the concentration at half of the fitted maximal effect
Summary of the method: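 Kinetic calcium-flux fluorescence (2 min, 1 sec intervals) after compound addition in agonist mode. HTR2A-CHO cells were cultured 18 h, then dye-loaded 1 h at 37 C.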

[12] = target: Muscarinic acetylcholine receptor M1 (Homo sapiens) (UniProt P11229); assay: Cholinergic receptor muscarinic 1 (CHRM1) small molecule agonists, cell-based qHTS assay (AID 1963589); further: nearly all actives have a fitted effect of over 35% in size; further: potency means the concentration at half of the fitted maximal effect
Summary of the method: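 Homogeneous fluorescence calcium flux, agonist mode. Human M1-expressing CHO cells; compound dosed at 15 concentrations, three independent runs; signal sampled every 1 sec.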

[13] = cAMP Responsive Elements (CRE) small molecule antagonists, cell-based qHTS assay (AID 1963591; active means well fitted inhibition curve with a large enough effect in the signal ratio in the repeat runs, not every such curve was filed as active; the % refers to the signal ratio; further: potency means the concentration at half of the fitted maximal effect)
Summary of the method: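 First, CRE-bla HEK293T cells settled 18 h at 37 C. Next, compound and 0.25 uM final NKH477 were applied for 3 h. Last, LiveBLAzer B/G substrate was loaded for 2 h at room temperature.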

[14] = target: Beta-2 adrenergic receptor (Homo sapiens) (UniProt P07550); assay: Adrenergic beta2 receptor (ADRB2) small molecule antagonists, cell-based qHTS assay (AID 1963592); further: series mostly up to about 92 µM; nearly all actives have a fitted effect of over 50% in size
Summary of the method: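 Assay format: CHO-ADRB2 cells, 18-20hr seeding at 37C/5% CO2, then compound plus 1nM isoproterenol agonist mix for 0.5hr RT. Homogeneous time-resolved fluorescence cAMP detection after 1hr, expressed as 665/615 nm ratio.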

[15] = target: D(2) dopamine receptor (Homo sapiens) (UniProt P14416); assay: Dopamine D2 receptor (DRD2) small molecule agonists, cell-based qHTS assay (AID 1963594); further: nearly all actives have a fitted effect of over 35% in size
Summary of the method: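 cAMP accumulation in DRD2-HEK293 cells measured by HTRF after 1 h detection; compounds added 10 min before NKH477 (200nM […]) forskolin-analogue stimulation, 30 min at room temperature, with Ro20-1724 present at 0.1 mM final.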

[16] = target: D(2) dopamine receptor (Homo sapiens) (UniProt P14416); assay: Dopamine D2 receptor (DRD2) small molecule antagonists, cell-based qHTS assay (AID 1963595; active means well fitted inhibition curve with a large enough effect in the signal ratio in the repeat runs, with a control signal flat; the % refers to the signal ratio)
Summary of the method: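 HEK293 cells stably expressing DRD2 were preincubated with 0.1 mM Ro20-1724, then with compound for 10 min at room temperature. Cells were stimulated with 200 nM NKH477 plus 12 nM quinpirole for 30 min, and cAMP was read by HTRF.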

[17] = target: Muscarinic acetylcholine receptor M1 (Homo sapiens) (UniProt P11229); assay: Cholinergic receptor muscarinic 1 (CHRM1) small molecule antagonists, cell-based qHTS assay (AID 1963588); further: nearly all actives have a fitted effect of over 40% in size
Summary of the method: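 Compounds were tested at 15 concentrations in three independent runs. Dye-loaded CHRM1-CHO cells were exposed 5 min at room temperature before stimulation by acetylcholine added at 50nM. Intracellular calcium was read kinetically on FDSS for 3 min.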

[18] = cAMP Responsive Elements (CRE) small molecule agonists, cell-based qHTS assay (AID 1963590)
Summary of the method: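 HEK 293T cells stably bearing CRE-bla were plated at 2,000 cells per well and rested 18 h. Compounds, positive controls or DMSO were added for 3 h at 37 C. LiveBLAzer B/G substrate was then loaded for 2 h at room temperature.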

[19] = target: Beta-2 adrenergic receptor (Homo sapiens) (UniProt P07550); assay: Adrenergic beta2 receptor (ADRB2) small molecule agonists, cell-based qHTS assay (AID 1963593);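 further: CHO cells stably overexpressing human ADRB2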
Summary of the method: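 CHO cells stably over-expressing ADRB2 were plated overnight at 37C, then dosed with compounds plus a stimulation mix containing 100uM IBMX and 25uM Ro-20-1724 for 0.5hr at room temperature. cAMP was measured by HTRF competition, 1hr.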

[20] = p53 small molecule agonists, cell-based qHTS assay with human liver microsomes: qHTS cell viability counter screen (AID 1963579); further: nearly all actives have a fitted effect of over 45% in size
Summary of the method: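 In this multiplexed counter screen, the reporter plates were subsequently treated with CellTiter-Glo so that cell viability, reflected by luminescence, could be recorded for p53RE-bla cells dosed 16 h with compounds under microsomal activation (HLM and NADPH).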
On the % scale 0 is the no-effect control and ±100 the full control effect.

Chain of Gonadotropin-releasing hormone receptor (Homo sapiens) (P30968 whole entry, looked up): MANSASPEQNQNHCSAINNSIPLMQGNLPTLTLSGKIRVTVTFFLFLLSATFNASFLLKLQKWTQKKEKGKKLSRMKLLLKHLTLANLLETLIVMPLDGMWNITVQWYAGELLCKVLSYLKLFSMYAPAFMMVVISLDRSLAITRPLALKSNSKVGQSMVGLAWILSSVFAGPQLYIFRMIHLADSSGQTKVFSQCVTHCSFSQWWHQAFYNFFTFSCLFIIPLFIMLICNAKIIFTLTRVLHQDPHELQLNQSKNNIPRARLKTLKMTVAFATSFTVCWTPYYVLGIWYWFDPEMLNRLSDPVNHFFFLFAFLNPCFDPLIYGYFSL
Chain of Muscarinic acetylcholine receptor M1 (Homo sapiens) (P11229 whole entry, looked up): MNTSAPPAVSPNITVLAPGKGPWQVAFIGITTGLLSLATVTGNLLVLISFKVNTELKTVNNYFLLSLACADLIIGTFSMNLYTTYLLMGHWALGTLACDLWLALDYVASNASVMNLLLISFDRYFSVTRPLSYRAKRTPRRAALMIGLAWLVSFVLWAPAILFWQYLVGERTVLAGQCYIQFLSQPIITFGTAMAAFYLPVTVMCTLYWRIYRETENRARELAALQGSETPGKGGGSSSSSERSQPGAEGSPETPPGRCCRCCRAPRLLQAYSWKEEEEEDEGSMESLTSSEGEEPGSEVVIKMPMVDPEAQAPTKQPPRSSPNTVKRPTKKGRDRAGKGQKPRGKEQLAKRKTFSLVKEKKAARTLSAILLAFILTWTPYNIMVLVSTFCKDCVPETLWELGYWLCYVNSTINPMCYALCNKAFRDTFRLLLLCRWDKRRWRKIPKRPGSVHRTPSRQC
Chain of D(2) dopamine receptor (Homo sapiens) (P14416 whole entry, looked up): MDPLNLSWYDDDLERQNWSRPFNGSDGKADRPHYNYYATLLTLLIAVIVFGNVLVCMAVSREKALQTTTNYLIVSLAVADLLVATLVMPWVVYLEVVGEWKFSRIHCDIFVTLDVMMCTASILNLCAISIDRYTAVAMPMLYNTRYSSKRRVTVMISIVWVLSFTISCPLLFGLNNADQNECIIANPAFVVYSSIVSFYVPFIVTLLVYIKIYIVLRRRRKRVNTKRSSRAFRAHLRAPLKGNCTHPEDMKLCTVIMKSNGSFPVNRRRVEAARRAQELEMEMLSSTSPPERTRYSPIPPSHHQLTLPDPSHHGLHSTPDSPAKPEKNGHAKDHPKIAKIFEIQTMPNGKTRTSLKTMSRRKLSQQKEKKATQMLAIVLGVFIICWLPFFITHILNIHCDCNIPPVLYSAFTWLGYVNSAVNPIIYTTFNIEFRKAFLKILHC
Chain of 5-hydroxytryptamine receptor 2A (Homo sapiens) (P28223 whole entry, looked up): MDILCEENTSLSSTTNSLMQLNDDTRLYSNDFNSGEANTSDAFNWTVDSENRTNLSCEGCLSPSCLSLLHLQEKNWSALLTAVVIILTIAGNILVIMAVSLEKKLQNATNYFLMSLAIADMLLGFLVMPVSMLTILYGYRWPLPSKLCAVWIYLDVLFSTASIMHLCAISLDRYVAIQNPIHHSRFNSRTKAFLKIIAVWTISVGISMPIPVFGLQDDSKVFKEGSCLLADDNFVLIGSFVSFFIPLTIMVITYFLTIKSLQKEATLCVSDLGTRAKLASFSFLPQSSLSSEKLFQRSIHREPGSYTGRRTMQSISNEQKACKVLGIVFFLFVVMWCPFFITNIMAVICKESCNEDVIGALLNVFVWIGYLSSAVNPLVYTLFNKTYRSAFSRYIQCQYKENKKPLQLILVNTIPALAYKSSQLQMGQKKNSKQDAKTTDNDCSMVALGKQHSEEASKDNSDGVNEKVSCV
Chain of KiSS-1 receptor (Homo sapiens) (Q969F8 whole entry, looked up): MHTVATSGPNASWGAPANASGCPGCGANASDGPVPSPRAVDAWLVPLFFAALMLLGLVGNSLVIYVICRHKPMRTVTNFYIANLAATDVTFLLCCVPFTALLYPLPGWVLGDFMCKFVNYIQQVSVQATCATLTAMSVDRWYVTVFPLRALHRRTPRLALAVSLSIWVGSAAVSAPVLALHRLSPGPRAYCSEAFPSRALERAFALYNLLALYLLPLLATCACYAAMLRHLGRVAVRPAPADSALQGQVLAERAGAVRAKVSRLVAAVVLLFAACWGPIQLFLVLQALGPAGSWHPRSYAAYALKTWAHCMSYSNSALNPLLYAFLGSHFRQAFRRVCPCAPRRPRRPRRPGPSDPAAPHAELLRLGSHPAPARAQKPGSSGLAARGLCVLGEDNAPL
Chain of Beta-2 adrenergic receptor (Homo sapiens) (P07550 whole entry, looked up): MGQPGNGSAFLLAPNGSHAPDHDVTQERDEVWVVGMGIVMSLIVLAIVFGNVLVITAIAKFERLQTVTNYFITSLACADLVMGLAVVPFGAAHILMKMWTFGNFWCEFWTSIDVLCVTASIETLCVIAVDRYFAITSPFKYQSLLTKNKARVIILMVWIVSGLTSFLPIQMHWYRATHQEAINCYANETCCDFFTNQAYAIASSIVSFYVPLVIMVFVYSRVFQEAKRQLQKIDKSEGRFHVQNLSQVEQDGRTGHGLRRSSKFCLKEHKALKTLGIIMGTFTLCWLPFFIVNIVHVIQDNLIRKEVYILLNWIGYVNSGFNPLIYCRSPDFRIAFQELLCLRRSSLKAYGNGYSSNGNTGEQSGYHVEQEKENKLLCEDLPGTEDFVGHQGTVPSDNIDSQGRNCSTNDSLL

CC(=O)Nc1ccc(/C=N/NC(N)=S)cc1
inactive: Potency [1] | Potency [2] | Potency [3] | Potency [4] | Potency [5] | Potency [6] | Potency [7] | Potency [8] | Potency [9] | Potency [10] | Potency [11] | Potency [12] | Potency [13] | Potency [14] | Potency [15] | Potency [16]

CCN(CC)c1ccc2c(-c3ccccc3C(=O)O)c3ccc(=[N+](CC)CC)cc-3oc2c1
active: Potency [1] 15.4 µM | Potency [2] 34.7 µM | Potency [3] 49 µM | Potency [4] 34.7 µM | Potency [11] 49 µM | Potency [12] 43.6 µM
inactive: Potency [5] | Potency [6] | Potency [7] | Potency [8] | Potency [9] | Potency [17] | Potency [18] | Potency [13]

CCCCCCCCCC(C)C=O (centres undefined)
inactive: Potency [1] | Potency [2] | Potency [3] | Potency [4] | Potency [5] | Potency [6] | Potency [7] | Potency [8] | Potency [10] | Potency [11] | Potency [17] | Potency [12] | Potency [13] | Potency [14] | Potency [15] | Potency [16]

O=C(c1ccccc1)c1cc(Cl)ccc1O
active: Potency [13] 41.1 µM
inactive: Potency [1] | Potency [2] | Potency [3] | Potency [4] | Potency [5] | Potency [6] | Potency [7] | Potency [8] | Potency [9] | Potency [10] | Potency [11] | Potency [12] | Potency [14] | Potency [15] | Potency [16]

CCc1oc2ccccc2c1C(=O)c1cc(I)c(O)c(I)c1
active: Potency [1] 5.96 µM
inactive: Potency [2] | Potency [3] | Potency [4] | Potency [5] | Potency [6] | Potency [7] | Potency [8] | Potency [11] | Potency [17] | Potency [12] | Potency [18] | Potency [13] | Potency [14] | Potency [19] | Potency [16]

O=C(C(=O)c1ccc(Br)cc1)c1ccc(Br)cc1
inactive: activity change, negative = cytotoxicity [1] -1.93% [at 19 µM] | activity change [2] 0.0439% [at 11.8 µM, hits give high values] | activation [3] 0.431% [at 15.8 µM] | activation [4] -0.382% [at 11.8 µM] | activation [5] -9.98% [at 13.5 µM] | activation [6] -6.75% [at 13.6 µM] | activity change, negative = cytotoxicity [20] -13.3% [at 13.5 µM] | activity change, negative = cytotoxicity [8] -2.62% [at 13.5 µM] | activity, negative = inhibition [10] 10.2% [at 12.7 µM] | activation [11] 2.38% [at 15.9 µM] | activity, negative = inhibition [17] 5.04% [at 12.6 µM] | activation [12] -0.452% [at 15.8 µM] | activation [18] -0.367% [at 19 µM] | activity change, negative = inhibition [13] -9.38% [at 18.9 µM] | activation [15] -0.026% [at 19 µM]

CC[C@]12CCCN3CCc4c(n(c5ccccc45)C(=O)C1)[C@@H]32
inactive: Potency [1] | Potency [2] | Potency [3] | Potency [4] | Potency [5] | Potency [6] | Potency [7] | Potency [10] | Potency [17] | Potency [12] | Potency [18] | Potency [13] | Potency [14] | Potency [19] | Potency [15] | Potency [16]

O=[N+]([O-])c1cccc(S(=O)(=O)O)c1
inactive: Potency [1] | Potency [2] | Potency [3] | Potency [4] | Potency [5] | Potency [6] | Potency [20] | Potency [8] | Potency [9] | Potency [10] | Potency [17] | Potency [12] | Potency [14] | Potency [15] | Potency [16]
